Several values for one entry are separate records, joined by “and”; a condition that tells them apart may be missing. Identical values can stand only once. The campaign covered roughly 360,000 compounds. About 2,900 (0.81%) were called active.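 How the source made its calls: active means inhibition above the mean inhibition across every tested compound plus 3 SD (cut at about 22% in these data); inactive means the rest.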 What follows is part of a selection rich in actives, with near analogues and random picks from the rest. Some structures have more than one record in an assay (separate samples or runs), and their calls can disagree.
Each molecule was assayed against Perilipin-5 (Homo sapiens) + 1-acylglycerol-3-phosphate O-acyltransferase ABHD5 (Homo sapiens) (UniProt Q00G26+Q8WTS1) (assay: blockers of ABHD5 binding to perilipin-5 – cell lysate, split luciferase complementation, luminescence, primary screen (AID 602281;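 further: 0% = DMSO only wells and the 100% control is not disclosed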)). Conditions: Split G. princeps luciferase complementation, 4 h, at 4 µM, stronger effect = higher value.
Perilipin-5 (Homo sapiens) + 1-acylglycerol-3-phosphate O-acyltransferase ABHD5 (Homo sapiens), sequence (Q00G26 whole entry, looked up): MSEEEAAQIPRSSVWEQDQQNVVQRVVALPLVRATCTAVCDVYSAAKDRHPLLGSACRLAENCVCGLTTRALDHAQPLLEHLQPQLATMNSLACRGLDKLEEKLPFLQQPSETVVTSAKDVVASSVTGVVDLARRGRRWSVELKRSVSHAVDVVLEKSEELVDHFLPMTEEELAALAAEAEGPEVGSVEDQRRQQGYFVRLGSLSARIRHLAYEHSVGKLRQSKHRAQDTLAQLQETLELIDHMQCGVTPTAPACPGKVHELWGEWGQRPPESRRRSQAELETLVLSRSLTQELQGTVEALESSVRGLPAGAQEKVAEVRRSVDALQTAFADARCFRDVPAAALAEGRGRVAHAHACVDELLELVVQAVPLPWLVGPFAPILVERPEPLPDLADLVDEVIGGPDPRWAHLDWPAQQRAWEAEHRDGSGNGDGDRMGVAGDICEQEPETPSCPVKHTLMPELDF
Perilipin-5 (Homo sapiens) + 1-acylglycerol-3-phosphate O-acyltransferase ABHD5 (Homo sapiens), sequence (Q8WTS1 whole entry, looked up): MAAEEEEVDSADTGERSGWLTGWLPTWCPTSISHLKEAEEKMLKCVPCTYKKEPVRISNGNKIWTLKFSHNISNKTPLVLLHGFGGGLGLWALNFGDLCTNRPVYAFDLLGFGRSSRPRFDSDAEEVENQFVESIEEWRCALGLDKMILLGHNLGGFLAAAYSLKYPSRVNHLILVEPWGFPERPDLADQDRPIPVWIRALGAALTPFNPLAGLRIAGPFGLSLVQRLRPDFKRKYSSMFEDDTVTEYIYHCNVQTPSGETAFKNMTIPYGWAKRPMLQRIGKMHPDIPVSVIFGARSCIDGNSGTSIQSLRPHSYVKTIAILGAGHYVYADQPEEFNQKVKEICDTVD

SMILES	inhibition
NC(=O)c1ncn([C@@H]2O[C@H](CNCc3cnc(N4CCOCC4)s3)[C@@H](O)[C@H]2O)n1	-2.34% (inactive)
Brc1ccc(-c2nn[nH]n2)cc1	-0.33% (inactive)
CCN(c1ccc2c(c1)OCO2)S(=O)(=O)c1cc(Br)cc2c1N(C(=O)C1CC1)CC2	-5.83% (inactive)
CCCn1c(=O)c2[nH]c(C3CCCC3)nc2n(CCC)c1=O	4.3% (inactive)
Cc1cccc(NS(=O)(=O)c2ccc(C)c(C(=O)NCc3cccnc3)c2)c1	3.74% (inactive)
COc1cc(C(=O)NNC(=O)c2ccc(S(=O)(=O)N3CCCCC3)cc2)cc(OC)c1OC	0.06% (inactive)
Cc1c(CCO)sc[n+]1CC(=O)OC12CC3CC(CC(C3)C1)C2	-1.3% (inactive)
Nc1nc(NC(=O)/C=C/c2ccccc2)nn1-c1ccccc1	3.41% (inactive)
CCOC(=O)C(=Cc1ccccc1OC)C(=O)OCC	35.8% (active)
O=S(=O)(NCc1cccnc1)c1ccc(Cl)nc1	5.93% (inactive)
CC(C)n1cnc2c(NCc3ccccc3)cc(OCC3CCN(C)CC3)cc21	52.1% (active)
COc1ccc(/C(O)=C2/C(=O)C(=O)N(CCCN(C)C)C2c2ccccc2)cc1OC (stereo unspecified)	-4.94% (inactive)
CCC(CC)C(C(=O)NC1CCCC1)N1CCN(c2cc(C)nc3ccccc23)CC1 (stereo unspecified)	1.05% (inactive)
Fc1ccc(Nc2nnns2)cc1	-1.08% (inactive)
O=C(NNC(=S)Nc1ccccc1)c1cccc(S(=O)(=O)N2CCOCC2)c1	-0.88% (inactive)
CC(C)Cc1nn2c(=O)cc(O)nc2s1	4.21% (inactive)
Cc1nc(-c2ccc(Cl)cc2)sc1C(=O)CBr	9.2% (inactive)
Oc1c(C(c2ccco2)N2CCC3(CC2)OCCO3)sc2ncnn12 (stereo unspecified)	12.2% (inactive)
COCCNC(=O)c1ccc(Cn2c(SCC(=O)NCC3CCCO3)nc3ccc(Br)cc3c2=O)cc1 (stereo unspecified)	-3.04% (inactive)
O=C(Nc1nnc(Cc2ccc(Cl)cc2)s1)c1cccnc1	10% (inactive)
C/C(=C\c1ccccc1)C1NC(=O)c2c(sc3c2CCCC3)N1 (stereo unspecified)	-8.89% (inactive)
O=C(CN1C2CCC1CC(NC(=O)C1CC1)C2)NCc1ccccc1 (stereo unspecified)	-2.07% (inactive)
Cc1ccc2cc3cc(C(=O)N4CCCCCC4)oc3nc2c1	0.91% (inactive)

SMILES	inhibition
O=C(Cn1nnc(N2CCCCC2)n1)c1ccc(Cl)c(Cl)c1	-2.6% (inactive)
CCCc1nc2ccccc2n1C(C)C(=O)NC(C)(C)C (stereo unspecified)	5.62% (inactive)
Cc1cc2c(c(=O)n1Cc1ccco1)C(c1ccccc1)C(C#N)=C(N)O2 (stereo unspecified)	36.4% (active)
COc1cc(SC)ccc1C(=O)Nc1nc(C)cs1	-0.45% (inactive)
COC(=O)C[C@H]1C=C[C@H](NC(=O)c2ccc(F)cc2)[C@@H](CO)O1	7.9% (inactive)
CCn1c(SC)nc(O)c(C(c2ccc(OC)c(O)c2)c2c(O)nc(SC)n(CC)c2=O)c1=O	30.9% (active)
Cc1c(CCOC(=O)c2cc([N+](=O)[O-])ccc2Cl)sc[n+]1CCCCS(=O)(=O)[O-]	7.78% (inactive)
CC1CCCC(NC(=O)COC(=O)c2ccccc2C(=O)N(C)C2CCCCC2)C1C (stereo unspecified)	1.5% (inactive)
COc1ccc(-c2cnc3c(c2)C(=O)N([C@H](C)CO)C[C@@H](C)[C@H](CN(C)Cc2ccccc2)O3)cc1	4.36% (inactive)
CN(C)C(=O)COC(=O)c1cccc(S(=O)(=O)N2CC3(C)CC2CC(C)(C)C3)c1 (stereo unspecified)	-4.49% (inactive)
COC(=O)[C@@]12C[C@@H](CC(=O)NCc3cccc(C(F)(F)F)c3)C(=O)N(Cc3ccco3)C1=CCC(C)(C)C2	-1.98% (inactive)
CC(=O)N1CSCC1C(=O)O (stereo unspecified)	3.52% (inactive)
COC(=O)CN(c1nc(C)c(Cl)c(OC)n1)S(=O)(=O)c1ccc(C)cc1	-6.3% (inactive)
COCCNC(=O)CN(Cc1ccco1)C(=O)CCC(=O)Nc1nccs1	7.43% (inactive)
CC(=O)NC1CCN(CC(=O)Nc2nccs2)CC1	6.01% (inactive)
CC1Cc2ccccc2N1CC(=O)Nc1ccc(S(N)(=O)=O)cc1 (stereo unspecified)	26.1% (active)
O=C1/C(=C\c2ccc(O)cc2)CCC1CNc1ccc(Cl)cc1 (stereo unspecified)	23.7% (active)
CC1=NNC(=O)C1CC(=O)N/N=C/c1ccncc1 (stereo unspecified)	0.97% (inactive)
O=C(N/N=C/C=C/c1ccco1)c1cccs1	36.5% (active)
CCOc1ccc2nc(Cl)c(C3CC(c4ccccc4)=NN3C(=O)c3cccs3)cc2c1 (stereo unspecified)	-5.74% (inactive)
NC(=O)c1nsc(C(=O)N(CC(=O)NCc2ccc(F)cc2)Cc2ccco2)c1N	36% (active)
O=C(NNC(=O)c1ccc(Cl)nc1)c1ccc(Br)cc1	-5.62% (inactive)
Cc1cc(C)n(CC(C)NCc2c(C(=O)N3CCOCC3)nc3c(C)cccn23)n1 (stereo unspecified)	1.11% (inactive)

SMILES	inhibition
O=C(C(=O)N1CCc2ccccc2C1)c1c[nH]c2ccccc12	0.81% (inactive)
CC1(C(=O)O)CCN1C(=O)/C=C/c1ccccc1 (stereo unspecified)	-1.15% (inactive)
COc1ccc(N(Cc2cc3ccc(C)cc3[nH]c2=O)S(=O)(=O)c2ccccc2)cc1	-3.39% (inactive)
O=C(CCc1nnc2ccc(NCc3ccco3)nn12)Nc1cc(F)ccc1F	22.5% (active)
Cc1cccc(-c2ncc(CN3CCC(CO)(CCCc4ccccc4)CC3)cn2)c1	12.2% (inactive)
COC(=O)COc1cccc2c(=O)n(CC(=O)NCc3ccccc3)ccc12	-4.9% (inactive)
CCN(CCCNC(=O)CCn1c(=O)[nH]c2ccsc2c1=O)c1ccccc1	-1.79% (inactive)
Cc1ccc(C(c2sc3nc(C)nn3c2O)N2CCN(c3ccc(F)cc3)CC2)cc1 (stereo unspecified)	-0.55% (inactive)
CCOc1ccc(NC(=O)CN(C)CC(=O)Nc2cccc(Cl)c2C)cc1OCC	-2.27% (inactive)
Clc1cccc(Cc2c(-c3cccc(Cl)c3)nc3ccc(Cl)cn23)c1	-8.19% (inactive)
COC(=O)c1cnn2c(C(F)(F)F)cc(-c3ccco3)nc12	32.2% (active)
CNS(=O)(=O)c1cccc(C(=O)OCCCC(=O)c2ccccc2)c1	5.65% (inactive)
CC1CCCN(CCCNC(=O)CN2C(=O)COc3ccc(S(=O)(=O)N4CCOCC4)cc32)C1 (stereo unspecified)	-1.77% (inactive)
CCc1cccc(NC(=O)CCCN2C(=O)C(c3ccccc3)Oc3cccnc32)c1 (stereo unspecified)	-1.01% (inactive)
Cc1c(CCOC(=O)CC23CC4CC(CC(C)(C4)C2)C3)sc[n+]1Cc1ccc([N+](=O)[O-])cc1	19% (inactive) and 24.3% (active)
COc1ccc(C(CNC(=O)COc2ccc([N+](=O)[O-])cc2)N2CCCCC2)cc1 (stereo unspecified)	-7.05% (inactive)
COc1cccc2cc(C(C)N(CCCN3CCOCC3)C(=O)Nc3ccc(Cl)cc3)oc12 (stereo unspecified)	7.7% (inactive)
Cc1ccc(Cc2c(-c3ccco3)nc3ccc(Cl)cn23)cc1	54.8% (active)
CCN(CC(=O)Nc1c(F)cccc1F)C(=O)c1ccc(S(=O)(=O)N2CCCCC2)cc1	0.66% (inactive)
COC(C[C@H](O)CC(=O)[C@@H](C)OCc1ccccc1)OC	2.47% (inactive)
COc1cccc(NCCC(=O)c2cccc([N+](=O)[O-])c2)c1	-2.37% (inactive)
CC(/C=C/c1ccccc1)=N\NC(=O)C1CC1(C)c1ccccc1 (stereo unspecified)	-4.04% (inactive)
N#Cc1ccc(C(C(=O)NCc2ccccc2)n2c(=O)c(-c3ccco3)nc3ccccc32)cc1 (stereo unspecified)	76.5% (active)

SMILES	inhibition
COc1ccccc1NC(=O)CSc1nnc(Cn2nnc(-c3ccccc3)n2)n1-c1ccccc1	7.76% (inactive)
Cc1cn(C)c(=O)n(C)c1=O	-0.3% (inactive)
Cn1c2ccccc2c(=O)c2c(=O)n(Cc3ccco3)c(COc3ccccc3)nc21	40.1% (active)
NC(=O)COc1ccc(C23CC4CC(CC(C4)C2)C3)cc1	-7.75% (inactive)
COc1ccccc1-n1nnnc1S(=O)(=O)Cc1ccc(Cl)cc1	27.5% (active)
Cc1cc(C)nc(NS(=O)(=O)c2ccc(N3C(=O)C4CCCCC4C3=O)cc2)n1 (stereo unspecified)	-6.56% (inactive)
Cc1cccc(NC(=O)c2ccc3nsnc3c2)c1C	122% (active)
CC1=C(C(=O)N2CCOCC2)CC(CC(=O)NCc2ccco2)C(=O)N1Cc1ccc(F)cc1 (stereo unspecified)	5.09% (inactive)
CCCN1CCn2c3c(c4cc(Br)ccc42)CCCC31 (stereo unspecified)	-7.51% (inactive)
CC(=O)c1ccc(NC(=O)CCc2nnc3ccc(NCc4ccco4)nn23)cc1	27.9% (active)
N#Cc1ccc(-c2nc3c(Cl)cc(C(F)(F)F)cn3c2Cc2ccccc2C(F)(F)F)cc1	0.66% (inactive)
COc1ccc(S(=O)(=O)Nc2ccc3oc(C)c(C(C)=O)c3c2)cc1	4.01% (inactive)
CCN(CC(=O)Nc1c(F)cccc1F)C(=O)c1ccc(-c2ccc(C(C)=O)cc2)o1	-6.21% (inactive)
COc1ccccc1/C=C/C(=O)NC1CC2CCC1C2 (stereo unspecified)	-5.4% (inactive)
O=[N+]([O-])c1ccc(S(=O)(=O)Nc2cccc(-c3ccc(N4CCCC4)nn3)c2)cc1	-6.73% (inactive)
COc1ccc(C2=NO[C@@H]3C(=O)N(Cc4ccccc4)C(=O)[C@H]23)cc1OC	3.37% (inactive)
Cc1cc(O)ccc1-c1cc(C(=O)NCc2cc(C(F)(F)F)cc(C(F)(F)F)c2)[nH]n1	-13.6% (inactive)
CCN1CCC(O)(/C=C/c2ccc(C)cc2)C(C(=O)/C=C/c2ccc(C)cc2)C1 (stereo unspecified)	75% (active)
O=C(NCCCN1CCOCC1)C1CCCN(S(=O)(=O)N2CCCCC2)C1 (stereo unspecified)	-6.18% (inactive)
COC(=O)c1ccc(COC(=O)C2CCN(S(=O)(=O)c3c(Cl)cccc3Cl)CC2)o1	1.49% (inactive)
CCOC(=O)c1nnn(CC(=O)Nc2cccc(F)c2)c1C(=O)OCC	-0.66% (inactive)
Cc1cccc(C)c1NC(=O)C(c1ccc(C(F)(F)F)cc1)n1c(=O)c(-c2ccco2)nc2ccccc21 (stereo unspecified)	74.7% (active)
